Active and inactive are the calls of the source.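 The calls were made as follows: active = cell event count below 40, meaning activity score above 60 where score is 100 minus count; inactive = the rest.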
Experiment: LNCaP cell loss by flow event count, confirmation, cytotoxicity control for prostate differentiation activator project, single point (AID 1076);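 also: counts scatter-gated live cells after medium removal discards detached dead cells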
Conditions: flow cytometry event count, 4 d, stronger effect = lower value

Compound | cell event count (at 100 µM) | cell event count (event count, at 10 µM)
CCN(CCNC(=O)C1CCN(Cc2nc(-c3cccc(Cl)c3)oc2C)CC1)c1ccccc1 | 3 (active) | 83
Cn1c(=O)[nH]c(=O)c2c1nc(Br)n2CCCSc1nc2ccccc2o1 | 8 (inactive) | 96
CC(C)(C)c1ccc(C(O)CCCN2CCC(C(O)(c3ccccc3)c3ccccc3)CC2)cc1 (stereo unspecified) | 12 (inactive) | 90
CCc1nnc(NC(=O)CSc2nc3ccccc3s2)s1 | 209 (inactive) | 142
CCc1ccc(-c2nc(CN3CCC(C(=O)NCc4ccc(F)cc4)CC3)c(C)o2)cc1 | 1 (active) | 62.5
CCn1c(=O)cc(OCC(=O)NCCCN2CCN(c3cccc(Cl)c3)CC2)c2ccccc21 | 20 (inactive) | 307
O=C(Cn1c(=O)[nH]c2ccsc2c1=O)NC1CCCCCC1 | 120 (inactive) | 118
Cc1ccccc1-c1nc(CN2CCC(C(=O)NCCCN3CC(C)CC(C)C3)CC2)c(C)o1 (stereo unspecified) | 11 (inactive) | 102
CCN1CCN(C(=O)C2CCN(Cc3nc(-c4cccc(Cl)c4)oc3C)CC2)CC1 | 12 (inactive) | 192
CCOC(=O)N1CCN(C(=O)CCc2c(C)nc3c(c(C)nn3-c3ccc(C)c(C)c3)c2C)CC1 | 5 (inactive) | 222
COc1ccc2c(c1OC)C(=O)N(C(C)C(=O)O)C2=O (stereo unspecified) | 56 (inactive) | 53.5
C=CCn1c(=N)n(CC(O)COc2ccccc2OC)c2ccccc21 (stereo unspecified) | 29 (inactive) | 94
Oc1ccccc1CNc1nc2ccccc2n1CCN1CCCCC1 | 44 (inactive) | 176
CCOC(=O)C1=C(C)Nc2nc(SC)nn2C1c1ccc(C(=O)OC)cc1 (stereo unspecified) | 326 (inactive) | 178
COc1ccc(-n2nnnc2SCC(=O)c2ccc(O)c(O)c2)cc1 | 9 (inactive) | 205
CN1CCN(CCCNC(=O)c2cc3c(-c4ccc(Cl)cc4)nn(C)c3s2)CC1 | 7 (inactive) | 146
Cc1ccc(-c2noc(CCC(=O)NCCCN3CCN(c4ccc(F)cc4)CC3)n2)cc1 | 14 (inactive) | 98
O=C(CSc1c[nH]c2ccccc12)N1CCOCC1 | 297 (inactive) | 149
Cc1cc(=O)oc(C)c1C(=O)NCCCN1CCN(c2ccc(F)cc2)CC1 | 236 (inactive) | 100

Compound | cell event count (at 100 µM) | cell event count (event count, at 10 µM)
CCn1c(=O)cc(OCC(=O)O)c2ccccc21 | 22 (inactive) | 99.5
N#CC(C(=O)c1ccco1)c1ccccn1 (stereo unspecified) | 40 (active) | 40.5
COc1ccc(N2CCN(CCCNC(=O)CN3CCN(Cc4ccccc4C)C3=O)CC2)cc1 | 19 (inactive) | 87.5
CN1CCN(c2oc(COc3ccc(-c4ccccc4)cc3)nc2C#N)CC1 | 5 (inactive) | 174
Cn1c(C(=O)NCCCN2CCN(c3ccccc3F)CC2)cc2c(=O)[nH]c3ccccc3c21 | 3 (inactive) | 93
CCN(CC)CC(=O)Nc1ccc(-c2nc3cc(NC(=O)CN(CC)CC)ccc3o2)cc1 | 1 (inactive) | 140
CCN(CCCNS(=O)(=O)c1ccc2c(c1)oc(=O)n2C)c1cccc(C)c1 | 27 (inactive) | 151
Cc1ccccc1-c1nc(CN2CCC(C(=O)NCCCN3CCCC3)CC2)c(C)o1 | 20 (inactive) | 65
Cc1cc(=O)n2nc(N3CCCC3C(=O)NCc3ccccn3)sc2n1 (stereo unspecified) | 101 (inactive) | 61
COc1ccc(NC(=O)NCCCN2CCN(c3cc(C)ccc3C)CC2)cc1 | 1 (inactive) | 102
c1ccc(OCCCn2nnc(-c3cccnc3)n2)cc1 | 123 (inactive) | 126
O=C(Cn1cc2c(n1)CCCC2)NCCCN1CCN(c2ccccc2F)CC1 | 94 (inactive) | 102
CCCCOC(=O)Nc1cc(C(=O)OC)ccc1C(=O)OC | 143 (inactive) | 206
Cc1oc(-c2ccc(Cl)cc2)nc1CN1CCCC(C(=O)NCc2ccccn2)C1 (stereo unspecified) | 34 (inactive) | 168
Cn1nc(-c2ccc(Cl)cc2)c2cc(C(=O)NCCCN3CCOCC3)sc21 | 33 (inactive) | 184
CCc1ccc(-c2nc(CN3CCCC(C(=O)NCCc4ccc(OC)c(OC)c4)C3)c(C)o2)cc1 (stereo unspecified) | 8 (inactive) | 144
CCCc1ccc(Oc2cn[nH]c2-c2ccc(O)c(C)c2O)cc1 | 5 (inactive) | 106
CN1CCN(CC(=O)Nc2ccc(Cl)cc2Cl)CC1 | 117 (inactive) | 198
C=CCn1cc(C(=O)N2CCN(C)CC2)c(=O)c2cc(S(=O)(=O)N3CCCC3)ccc21 | 168 (inactive) | 118

— PubChem BioAssay AID1076 (NMMLSC, 2008)
